# Laboratory results published in article PMC11006913.
# Residue numbers refer to the chain shown, from its start.
# Assays:
# Experiment in all cases: PBM; 200 nM protein, PBS
# Conditions in all cases: dsDNA, one strand shown
# SIX6 [1] = target: T1, SIX6 (Homo sapiens, UniProt O95475 114-200, L167I)
# T1 sequence: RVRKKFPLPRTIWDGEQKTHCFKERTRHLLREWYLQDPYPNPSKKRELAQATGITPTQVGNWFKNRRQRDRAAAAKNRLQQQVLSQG
# SIX6 [2] = target: T2, SIX6 (Homo sapiens, UniProt O95475 114-200, L143V)
# T2 sequence: T1 sequence with L30V, I54L
# SIX6 [3] = target: T3, SIX6 (Homo sapiens, UniProt O95475 114-200, H141N)
# T3 sequence: T1 sequence with H28N, I54L
# SIX6 [4] = target: T4, SIX6 (Homo sapiens, UniProt O95475 114-200, T165P)
# T4 sequence: T1 sequence with T52P, I54L
# SIX6 [5] = target: T5, SIX6 (Homo sapiens, UniProt O95475 114-200, L167M)
# T5 sequence: T1 sequence with I54M
# SIX6 [6] = target: T6, SIX6 (Homo sapiens, UniProt O95475 114-200, L143M)
# T6 sequence: T1 sequence with L30M, I54L
# SIX6 [7] = target: T7, SIX6 (Homo sapiens, UniProt O95475 114-200, L143I)
# T7 sequence: T1 sequence with L30I, I54L
# SIX6 [8] = target: T8, SIX6 (Homo sapiens, UniProt O95475 114-200, T165G)
# T8 sequence: T1 sequence with T52G, I54L
# SIX6 [9] = target: T9, SIX6 (Homo sapiens, UniProt O95475 114-200, T139Q)
# T9 sequence: T1 sequence with T26Q, I54L
# SIX6 [10] = target: T10, SIX6 (Homo sapiens, UniProt O95475 114-200, T165A)
# T10 sequence: T1 sequence with T52A, I54L
# SIX6 [11] = target: T11, SIX6 (Homo sapiens, UniProt O95475 114-200, L167V)
# T11 sequence: T1 sequence with I54V
# SIX6 [12] = target: T12, SIX6 (Homo sapiens, UniProt O95475 114-200)
# T12 sequence: T1 sequence with I54L
# SIX6 [13] = target: T13, SIX6 (Homo sapiens, UniProt O95475 114-200, T165I)
# T13 sequence: T1 sequence with T52I, I54L
sequence,measurement,setting,value
CGGCCACC,binding signal,SIX6 [1],"8.7 upbm affinity estimate (log intensity, higher = more binding, comparable within an allelic series)"
same,binding signal,SIX6 [2],"8.6 upbm affinity estimate (log intensity, higher = more binding, comparable within an allelic series)"
same,binding signal,SIX6 [3],"8.63 upbm affinity estimate (log intensity, higher = more binding, comparable within an allelic series)"
same,binding signal,SIX6 [4],"8.71 upbm affinity estimate (log intensity, higher = more binding, comparable within an allelic series)"
same,binding signal,SIX6 [5],"8.67 upbm affinity estimate (log intensity, higher = more binding, comparable within an allelic series)"
same,binding signal,SIX6 [6],"8.54 upbm affinity estimate (log intensity, higher = more binding, comparable within an allelic series)"
same,binding signal,SIX6 [7],"8.75 upbm affinity estimate (log intensity, higher = more binding, comparable within an allelic series)"
same,binding signal,SIX6 [8],"8.72 upbm affinity estimate (log intensity, higher = more binding, comparable within an allelic series)"
same,binding signal,SIX6 [9],"8.67 upbm affinity estimate (log intensity, higher = more binding, comparable within an allelic series)"
same,binding signal,SIX6 [10],"8.71 upbm affinity estimate (log intensity, higher = more binding, comparable within an allelic series)"
same,binding signal,SIX6 [11],"8.66 upbm affinity estimate (log intensity, higher = more binding, comparable within an allelic series)"
same,binding signal,SIX6 [12],"8.55 upbm affinity estimate (log intensity, higher = more binding, comparable within an allelic series)"
same,binding signal,SIX6 [13],"8.64 upbm affinity estimate (log intensity, higher = more binding, comparable within an allelic series)"
CCCCAGCG,binding signal,SIX6 [1],"9.09 upbm affinity estimate (log intensity, higher = more binding, comparable within an allelic series)"
same,binding signal,SIX6 [2],"8.99 upbm affinity estimate (log intensity, higher = more binding, comparable within an allelic series)"
same,binding signal,SIX6 [3],"9.25 upbm affinity estimate (log intensity, higher = more binding, comparable within an allelic series)"
same,binding signal,SIX6 [4],"9.01 upbm affinity estimate (log intensity, higher = more binding, comparable within an allelic series)"
same,binding signal,SIX6 [5],"9.24 upbm affinity estimate (log intensity, higher = more binding, comparable within an allelic series)"
same,binding signal,SIX6 [6],"9.04 upbm affinity estimate (log intensity, higher = more binding, comparable within an allelic series)"
same,binding signal,SIX6 [7],"9 upbm affinity estimate (log intensity, higher = more binding, comparable within an allelic series)"
same,binding signal,SIX6 [8],"9.14 upbm affinity estimate (log intensity, higher = more binding, comparable within an allelic series)"
same,binding signal,SIX6 [9],"9.23 upbm affinity estimate (log intensity, higher = more binding, comparable within an allelic series)"
same,binding signal,SIX6 [10],"9.18 upbm affinity estimate (log intensity, higher = more binding, comparable within an allelic series)"
same,binding signal,SIX6 [11],"9.13 upbm affinity estimate (log intensity, higher = more binding, comparable within an allelic series)"
same,binding signal,SIX6 [12],"9.15 upbm affinity estimate (log intensity, higher = more binding, comparable within an allelic series)"
same,binding signal,SIX6 [13],"9.2 upbm affinity estimate (log intensity, higher = more binding, comparable within an allelic series)"
CGGCCTGC,binding signal,SIX6 [1],"8.86 upbm affinity estimate (log intensity, higher = more binding, comparable within an allelic series)"
same,binding signal,SIX6 [2],"8.66 upbm affinity estimate (log intensity, higher = more binding, comparable within an allelic series)"
same,binding signal,SIX6 [3],"8.83 upbm affinity estimate (log intensity, higher = more binding, comparable within an allelic series)"
same,binding signal,SIX6 [4],"8.82 upbm affinity estimate (log intensity, higher = more binding, comparable within an allelic series)"
same,binding signal,SIX6 [5],"8.8 upbm affinity estimate (log intensity, higher = more binding, comparable within an allelic series)"
same,binding signal,SIX6 [6],"8.73 upbm affinity estimate (log intensity, higher = more binding, comparable within an allelic series)"
same,binding signal,SIX6 [7],"8.72 upbm affinity estimate (log intensity, higher = more binding, comparable within an allelic series)"
same,binding signal,SIX6 [8],"8.88 upbm affinity estimate (log intensity, higher = more binding, comparable within an allelic series)"
same,binding signal,SIX6 [9],"8.8 upbm affinity estimate (log intensity, higher = more binding, comparable within an allelic series)"
same,binding signal,SIX6 [10],"8.82 upbm affinity estimate (log intensity, higher = more binding, comparable within an allelic series)"
same,binding signal,SIX6 [11],"8.8 upbm affinity estimate (log intensity, higher = more binding, comparable within an allelic series)"
same,binding signal,SIX6 [12],"8.79 upbm affinity estimate (log intensity, higher = more binding, comparable within an allelic series)"
same,binding signal,SIX6 [13],"8.82 upbm affinity estimate (log intensity, higher = more binding, comparable within an allelic series)"
AGCGCAGG,binding signal,SIX6 [1],"9.08 upbm affinity estimate (log intensity, higher = more binding, comparable within an allelic series)"
same,binding signal,SIX6 [2],"8.96 upbm affinity estimate (log intensity, higher = more binding, comparable within an allelic series)"
same,binding signal,SIX6 [3],"9.05 upbm affinity estimate (log intensity, higher = more binding, comparable within an allelic series)"
same,binding signal,SIX6 [4],"8.99 upbm affinity estimate (log intensity, higher = more binding, comparable within an allelic series)"
same,binding signal,SIX6 [5],"9.06 upbm affinity estimate (log intensity, higher = more binding, comparable within an allelic series)"
same,binding signal,SIX6 [6],"9.04 upbm affinity estimate (log intensity, higher = more binding, comparable within an allelic series)"
same,binding signal,SIX6 [7],"9.01 upbm affinity estimate (log intensity, higher = more binding, comparable within an allelic series)"
same,binding signal,SIX6 [8],"9.15 upbm affinity estimate (log intensity, higher = more binding, comparable within an allelic series)"
same,binding signal,SIX6 [9],"9.1 upbm affinity estimate (log intensity, higher = more binding, comparable within an allelic series)"
same,binding signal,SIX6 [10],"9.08 upbm affinity estimate (log intensity, higher = more binding, comparable within an allelic series)"
same,binding signal,SIX6 [11],"9.04 upbm affinity estimate (log intensity, higher = more binding, comparable within an allelic series)"
same,binding signal,SIX6 [12],"9.02 upbm affinity estimate (log intensity, higher = more binding, comparable within an allelic series)"
same,binding signal,SIX6 [13],"9.03 upbm affinity estimate (log intensity, higher = more binding, comparable within an allelic series)"
ACGCCGGG,binding signal,SIX6 [1],"9.17 upbm affinity estimate (log intensity, higher = more binding, comparable within an allelic series)"
same,binding signal,SIX6 [2],"8.97 upbm affinity estimate (log intensity, higher = more binding, comparable within an allelic series)"
same,binding signal,SIX6 [3],"9.1 upbm affinity estimate (log intensity, higher = more binding, comparable within an allelic series)"
same,binding signal,SIX6 [4],"8.92 upbm affinity estimate (log intensity, higher = more binding, comparable within an allelic series)"
same,binding signal,SIX6 [5],"9.17 upbm affinity estimate (log intensity, higher = more binding, comparable within an allelic series)"
same,binding signal,SIX6 [6],"9.18 upbm affinity estimate (log intensity, higher = more binding, comparable within an allelic series)"
same,binding signal,SIX6 [7],"9.05 upbm affinity estimate (log intensity, higher = more binding, comparable within an allelic series)"
same,binding signal,SIX6 [8],"9.16 upbm affinity estimate (log intensity, higher = more binding, comparable within an allelic series)"
same,binding signal,SIX6 [9],"9.21 upbm affinity estimate (log intensity, higher = more binding, comparable within an allelic series)"
same,binding signal,SIX6 [10],"9.2 upbm affinity estimate (log intensity, higher = more binding, comparable within an allelic series)"
same,binding signal,SIX6 [11],"9 upbm affinity estimate (log intensity, higher = more binding, comparable within an allelic series)"
same,binding signal,SIX6 [12],"9.15 upbm affinity estimate (log intensity, higher = more binding, comparable within an allelic series)"
same,binding signal,SIX6 [13],"9.16 upbm affinity estimate (log intensity, higher = more binding, comparable within an allelic series)"
CGGGAAGC,binding signal,SIX6 [1],"9.04 upbm affinity estimate (log intensity, higher = more binding, comparable within an allelic series)"
same,binding signal,SIX6 [2],"8.99 upbm affinity estimate (log intensity, higher = more binding, comparable within an allelic series)"
same,binding signal,SIX6 [3],"9 upbm affinity estimate (log intensity, higher = more binding, comparable within an allelic series)"
same,binding signal,SIX6 [4],"9.05 upbm affinity estimate (log intensity, higher = more binding, comparable within an allelic series)"
same,binding signal,SIX6 [5],"9.01 upbm affinity estimate (log intensity, higher = more binding, comparable within an allelic series)"
same,binding signal,SIX6 [6],"8.96 upbm affinity estimate (log intensity, higher = more binding, comparable within an allelic series)"
same,binding signal,SIX6 [7],"9.03 upbm affinity estimate (log intensity, higher = more binding, comparable within an allelic series)"
same,binding signal,SIX6 [8],"9.03 upbm affinity estimate (log intensity, higher = more binding, comparable within an allelic series)"
same,binding signal,SIX6 [9],"9.07 upbm affinity estimate (log intensity, higher = more binding, comparable within an allelic series)"
same,binding signal,SIX6 [10],"9.03 upbm affinity estimate (log intensity, higher = more binding, comparable within an allelic series)"
same,binding signal,SIX6 [11],"9.01 upbm affinity estimate (log intensity, higher = more binding, comparable within an allelic series)"
same,binding signal,SIX6 [12],"8.93 upbm affinity estimate (log intensity, higher = more binding, comparable within an allelic series)"
same,binding signal,SIX6 [13],"8.99 upbm affinity estimate (log intensity, higher = more binding, comparable within an allelic series)"
